Results taken from the supplement of paper PMC11732987, “Enantioselective OTUD7B fragment discovery through chemoproteomics screening and high-throughput optimisation” (Communications Chemistry, 2025).

Tests used:
Assay in all cases: log2 ratio of Biotin-Ahx-Ub-VS probe labelling (fragment/DMSO); higher = less target engagement (more negative = stronger competition), active = hit call of the paper (q ≤ 0.05, log2 ratio ≤ -1)
Details in all cases: compound concentration: 200 uM; treatment time: 3 h
OTUD6B = biological target: T1, OTUD6B (UniProt Q8N6M0)
T1 sequence (whole entry): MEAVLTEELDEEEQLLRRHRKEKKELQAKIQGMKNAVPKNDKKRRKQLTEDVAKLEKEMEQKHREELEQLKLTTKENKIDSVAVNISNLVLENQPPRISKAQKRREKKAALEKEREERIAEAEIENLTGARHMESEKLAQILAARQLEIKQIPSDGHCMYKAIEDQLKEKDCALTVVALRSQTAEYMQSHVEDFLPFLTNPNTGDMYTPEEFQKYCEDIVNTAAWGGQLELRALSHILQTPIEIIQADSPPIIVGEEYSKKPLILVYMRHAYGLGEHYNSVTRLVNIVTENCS
In short: (§1)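 Global-median-normalised Spectronaut label-free quantities were compared by unpaired t-test, and values are average log2 ratios of fragment over vehicle. Only proteins with ≥2 unique peptides were used. HEK293T lysate (495 µg per sample) was treated in triplicate with fragment at 200 µM or vehicle for 3 h and then with Biotin-Ahx-Ub-VS at 0.5 µM final for 1 h. Labelled DUBs were then NeutrAvidin-enriched, digested with LysC and trypsin, and run by diaPASEF LC-MS/MS.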

OTUD7B = biological target: T2, OTUD7B (UniProt Q6GQQ9)
T2 sequence (whole entry): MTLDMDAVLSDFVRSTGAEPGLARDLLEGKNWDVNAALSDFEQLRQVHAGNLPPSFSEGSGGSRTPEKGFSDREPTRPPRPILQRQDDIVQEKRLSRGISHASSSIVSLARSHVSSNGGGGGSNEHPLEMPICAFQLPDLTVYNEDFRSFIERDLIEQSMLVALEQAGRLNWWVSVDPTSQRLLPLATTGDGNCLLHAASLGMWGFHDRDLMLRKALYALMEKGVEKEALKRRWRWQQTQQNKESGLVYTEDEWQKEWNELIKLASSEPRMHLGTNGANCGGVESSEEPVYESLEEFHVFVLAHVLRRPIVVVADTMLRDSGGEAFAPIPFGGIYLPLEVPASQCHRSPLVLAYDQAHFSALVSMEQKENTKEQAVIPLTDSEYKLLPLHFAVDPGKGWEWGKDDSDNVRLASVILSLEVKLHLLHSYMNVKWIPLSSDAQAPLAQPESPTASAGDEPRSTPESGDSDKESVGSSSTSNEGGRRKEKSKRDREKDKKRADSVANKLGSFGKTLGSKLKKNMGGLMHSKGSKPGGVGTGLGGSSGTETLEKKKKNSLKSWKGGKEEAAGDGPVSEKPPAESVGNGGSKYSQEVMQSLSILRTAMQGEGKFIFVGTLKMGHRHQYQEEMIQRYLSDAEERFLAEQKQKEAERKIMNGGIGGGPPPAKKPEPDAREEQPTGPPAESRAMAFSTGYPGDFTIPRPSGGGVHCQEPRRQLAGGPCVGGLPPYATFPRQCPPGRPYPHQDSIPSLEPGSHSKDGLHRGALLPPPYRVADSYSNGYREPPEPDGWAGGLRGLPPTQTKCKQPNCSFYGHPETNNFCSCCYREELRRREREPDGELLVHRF
In short: as §1

PRPF8 = PRPF8 (UniProt Q6P2Q9)
In short: as §1

PSMD7 = biological target: T3, PSMD7 (UniProt P51665)
T3 sequence (whole entry): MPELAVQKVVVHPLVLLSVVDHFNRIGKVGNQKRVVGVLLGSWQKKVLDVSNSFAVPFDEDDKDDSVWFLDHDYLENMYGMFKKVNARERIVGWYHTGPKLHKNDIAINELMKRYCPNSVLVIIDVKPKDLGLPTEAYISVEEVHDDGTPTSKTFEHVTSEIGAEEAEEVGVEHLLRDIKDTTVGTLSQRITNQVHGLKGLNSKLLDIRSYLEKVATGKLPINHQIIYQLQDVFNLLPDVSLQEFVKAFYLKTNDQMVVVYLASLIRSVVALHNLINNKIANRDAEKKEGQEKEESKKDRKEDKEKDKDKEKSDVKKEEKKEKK
In short: as §1

UCHL1 = UCHL1 (UniProt P09936)
In short: as §1

UCHL3 = biological target: T4, UCHL3 (UniProt P15374)
T4 sequence (whole entry): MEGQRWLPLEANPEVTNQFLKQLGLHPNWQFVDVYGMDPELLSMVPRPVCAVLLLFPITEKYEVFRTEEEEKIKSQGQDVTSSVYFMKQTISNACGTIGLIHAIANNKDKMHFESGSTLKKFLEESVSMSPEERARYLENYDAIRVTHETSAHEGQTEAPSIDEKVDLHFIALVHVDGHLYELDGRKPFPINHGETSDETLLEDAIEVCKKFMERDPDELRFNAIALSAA
In short: as §1

UCHL5 = biological target: T5, UCHL5 (UniProt Q9Y5K5)
T5 sequence (whole entry): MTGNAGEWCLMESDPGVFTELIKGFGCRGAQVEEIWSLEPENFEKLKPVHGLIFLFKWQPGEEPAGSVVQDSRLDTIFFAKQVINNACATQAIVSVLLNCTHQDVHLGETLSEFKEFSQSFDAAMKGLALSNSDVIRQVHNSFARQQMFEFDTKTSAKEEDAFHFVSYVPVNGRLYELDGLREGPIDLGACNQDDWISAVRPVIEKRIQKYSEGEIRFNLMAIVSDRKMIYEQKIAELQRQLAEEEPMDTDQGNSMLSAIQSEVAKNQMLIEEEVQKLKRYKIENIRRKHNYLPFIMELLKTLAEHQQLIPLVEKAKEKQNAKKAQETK
In short: as §1

USP10 = USP10 (UniProt Q14694)
In short: as §1

USP15 = biological target: T6, USP15 (UniProt Q9Y4E8)
T6 sequence (whole entry): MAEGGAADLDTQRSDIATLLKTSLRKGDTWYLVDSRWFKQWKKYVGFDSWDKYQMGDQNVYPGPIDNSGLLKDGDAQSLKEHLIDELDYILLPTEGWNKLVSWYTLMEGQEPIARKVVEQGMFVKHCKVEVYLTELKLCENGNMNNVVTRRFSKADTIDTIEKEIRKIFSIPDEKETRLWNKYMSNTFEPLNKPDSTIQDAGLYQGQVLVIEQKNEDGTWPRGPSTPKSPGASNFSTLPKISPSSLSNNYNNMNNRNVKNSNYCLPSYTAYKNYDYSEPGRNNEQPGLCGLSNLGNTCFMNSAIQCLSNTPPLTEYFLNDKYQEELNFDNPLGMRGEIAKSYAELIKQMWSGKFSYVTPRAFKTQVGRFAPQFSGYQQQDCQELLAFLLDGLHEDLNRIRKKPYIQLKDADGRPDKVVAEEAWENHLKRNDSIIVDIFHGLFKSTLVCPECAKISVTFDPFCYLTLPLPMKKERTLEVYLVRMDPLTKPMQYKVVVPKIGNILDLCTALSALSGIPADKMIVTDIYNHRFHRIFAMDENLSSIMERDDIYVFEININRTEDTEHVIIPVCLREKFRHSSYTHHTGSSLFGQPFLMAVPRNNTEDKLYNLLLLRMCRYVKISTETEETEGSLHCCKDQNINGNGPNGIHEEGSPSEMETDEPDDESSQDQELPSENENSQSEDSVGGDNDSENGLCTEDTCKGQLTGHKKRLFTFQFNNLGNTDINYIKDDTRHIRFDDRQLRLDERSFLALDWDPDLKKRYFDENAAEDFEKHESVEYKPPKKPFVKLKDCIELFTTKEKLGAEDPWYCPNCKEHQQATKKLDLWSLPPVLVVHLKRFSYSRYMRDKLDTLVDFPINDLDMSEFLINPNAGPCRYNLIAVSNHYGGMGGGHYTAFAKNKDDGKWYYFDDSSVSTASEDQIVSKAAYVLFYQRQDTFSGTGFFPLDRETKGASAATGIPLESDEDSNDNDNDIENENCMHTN
In short: as §1

USP16 = USP16 (UniProt Q9Y5T5)
In short: as §1

Measured: log2 ratio of Biotin-Ahx-Ub-VS probe labelling

Chain of USP16 (Q9Y5T5 whole entry, looked up): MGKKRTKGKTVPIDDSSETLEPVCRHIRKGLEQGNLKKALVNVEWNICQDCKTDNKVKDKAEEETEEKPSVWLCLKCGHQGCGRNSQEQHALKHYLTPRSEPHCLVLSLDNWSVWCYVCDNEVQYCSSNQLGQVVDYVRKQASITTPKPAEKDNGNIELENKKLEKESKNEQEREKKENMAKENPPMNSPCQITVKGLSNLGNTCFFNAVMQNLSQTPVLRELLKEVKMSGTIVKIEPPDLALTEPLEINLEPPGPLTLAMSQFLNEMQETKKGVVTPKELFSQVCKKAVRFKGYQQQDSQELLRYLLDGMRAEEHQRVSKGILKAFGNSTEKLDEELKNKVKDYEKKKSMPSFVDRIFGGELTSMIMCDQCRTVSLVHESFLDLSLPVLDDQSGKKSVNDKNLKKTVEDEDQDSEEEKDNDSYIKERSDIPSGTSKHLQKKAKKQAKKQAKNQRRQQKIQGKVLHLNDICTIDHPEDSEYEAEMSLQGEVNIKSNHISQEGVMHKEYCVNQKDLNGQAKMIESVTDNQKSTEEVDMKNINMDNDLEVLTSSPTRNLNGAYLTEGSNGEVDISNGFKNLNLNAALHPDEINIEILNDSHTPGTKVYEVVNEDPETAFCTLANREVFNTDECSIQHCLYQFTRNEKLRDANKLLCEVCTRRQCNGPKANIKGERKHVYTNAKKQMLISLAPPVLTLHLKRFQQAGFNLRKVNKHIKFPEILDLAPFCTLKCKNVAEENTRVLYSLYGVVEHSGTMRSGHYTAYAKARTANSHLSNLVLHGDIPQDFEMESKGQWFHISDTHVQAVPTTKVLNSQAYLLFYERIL
Chain of USP10 (Q14694 whole entry): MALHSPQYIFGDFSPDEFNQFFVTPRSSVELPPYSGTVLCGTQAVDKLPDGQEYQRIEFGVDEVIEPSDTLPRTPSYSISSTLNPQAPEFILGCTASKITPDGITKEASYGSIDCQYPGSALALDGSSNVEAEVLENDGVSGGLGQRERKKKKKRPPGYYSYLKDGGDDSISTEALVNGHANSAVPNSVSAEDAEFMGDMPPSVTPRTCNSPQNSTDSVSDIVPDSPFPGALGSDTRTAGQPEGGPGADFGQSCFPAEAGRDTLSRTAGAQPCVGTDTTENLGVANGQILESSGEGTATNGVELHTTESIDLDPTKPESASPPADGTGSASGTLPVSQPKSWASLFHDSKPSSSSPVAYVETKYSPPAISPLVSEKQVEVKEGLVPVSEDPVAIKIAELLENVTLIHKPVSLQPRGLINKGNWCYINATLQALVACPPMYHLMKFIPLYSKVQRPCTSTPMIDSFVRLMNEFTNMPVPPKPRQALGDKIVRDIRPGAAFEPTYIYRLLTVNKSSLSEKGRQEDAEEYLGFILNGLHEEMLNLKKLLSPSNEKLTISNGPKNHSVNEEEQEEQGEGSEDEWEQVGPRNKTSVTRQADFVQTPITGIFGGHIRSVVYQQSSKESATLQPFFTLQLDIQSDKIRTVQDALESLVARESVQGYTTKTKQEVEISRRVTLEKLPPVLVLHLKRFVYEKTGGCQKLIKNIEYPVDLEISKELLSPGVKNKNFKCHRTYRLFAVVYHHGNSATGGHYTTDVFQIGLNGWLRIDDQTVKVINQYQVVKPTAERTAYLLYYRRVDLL
Chain of UCHL1 (P09936 whole entry, looked up): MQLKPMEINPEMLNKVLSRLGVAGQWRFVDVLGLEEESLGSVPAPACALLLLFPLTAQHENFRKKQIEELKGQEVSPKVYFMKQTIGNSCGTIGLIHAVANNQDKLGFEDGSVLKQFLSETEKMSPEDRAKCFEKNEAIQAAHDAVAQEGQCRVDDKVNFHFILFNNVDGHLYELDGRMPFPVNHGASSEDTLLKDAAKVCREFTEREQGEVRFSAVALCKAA

C[C@@H](NC(=O)CCl)c1cccc(C#N)c1
inactive: OTUD6B -0.0614 | PRPF8 0.0368 | PSMD7 -0.233 | UCHL3 0.359 | UCHL5 -0.189 | USP10 -0.103 | USP15 -0.222 | USP16 0.0341
active: OTUD7B -1.42 | UCHL1 -1.24
